{"source": "PubChem BioAssay (EPA / NIEHS)", "note": "Active and inactive are the calls of the source. The calls were made as follows: active = hit-call score of the fitted dose curve at least 0.9, where 1 is the maximum; inactive = score below 0.9.", "data": [{"experiment": "CCTE_Shafer_MEA_acute_per_network_burst_spike_number_mean: CCTE's Neural Acute Assay for Average Number of Spikes in a Network Burst, Shafer Lab (AID 2284019)", "method": "CCTE_Shafer_MEA_acute assay is conducted using Axion Biosystems 48 well microelectrode array (MEA) plates and Maestro recording system. Each well of the MEA plate contains a grid of 16 microelectrodes embedded in the culture surface. Electrically active cells, such as neurons, can be cultured over the electrodes, and electrical activity in these cells can be recorded extracellularly. The spontaneous firing of neurons is captured from each electrode on a microsecond timescale providing both temporally and spatially precise data. […] The CCTE_Shafer_MEA_acute assay uses primary cultures of rat cortical neurons. As these cultures mature over time, neural networks develop functional activity and form cohesive networks in which electrical activity can be highly coordinated. Baseline 40-minute recordings are made on days post-plating 13 or 15, followed by a secondary 40-minute recording after chemical exposure.CCTE_Shafer_MEA_acute_per_network_burst_spike_number_mean is a component of the CCTE_Shafer_MEA_acute assay. It measures the average number of spikes (action potential firings) in a network burst (temporally-clustered group of spikes across multiple electrodes) as the total number of spikes in a network burst divided by the number of network bursts during a recording in a microelectrode array (MEA) using Axion Biosystems Maestro 768 channel amplifier with the AxIS adaptive spike detector. The recordings before and after chemical treatment are used to calculate a percent change in the mean number of spikes in a network burst in each well.Data from the assay component CCTE_Shafer_MEA_acute_per_network_burst_spike_number_mean was analyzed into 1 assay endpoint. This assay endpoint, CCTE_Shafer_MEA_acute_per_network_burst_spike_number_mean, was analyzed in the negative analysis fitting direction relative to DMSO as the negative control and baseline of activity. Using a type of functional reporter, gain or loss-of-signal activity can be used to understand electrical activity.\nSpontaneous activity in the cortical cultures was recorded using an Axion Biosystems Maestro 768 channel amplifier and Axion Integrated Studios (AxIS) v1.8 (or later) software. The amplifier recorded from all channels simultaneously (gain = 1200 x; sampling rate = 12.5 kHz/channel): raw signals were filtered with a Butterworth band-pass filter (300-5000 Hz), which filters out slower local field potentials leaving only fast potentials, i.e., \"spikes\", arising from extracellular currents associated with action potentials (Pine 2006; Wheeler and Nam 2011). On-line spike detection of filtered signals was conducted with the AxIS adaptive spike detector, using a threshold of 8x the root mean squared (rms) noise on each channel. Any electrodes with rms noise levels greater than 5 uV were grounded (e.g., no data were recorded). Once grounded, an electrode was grounded for the duration of the experiment. All recordings were conducted at 37 C. Wells were deemed usable if on the day of the exposure >/= 10 electrodes were active (defined as >/= 5 spikes/min). On DIV 13 or 15, a minimum of three wells from one cortical culture preparation were treated with each compound (0.03-40 uM). Prior to recording baseline activity, each mwMEA plate was placed in the Maestro at 37 C and allowed to sit for 20 min while firing rates stabilized. Baseline activity (40 min) was recorded before the addition of each compound. An additional 40 min of spontaneous activity was recorded in the presence of each compound. Changes in network parameters relative to baseline were assessed following compound treatment.", "values": [{"smiles": "Cc1ccc(N)c(N)c1", "outcome": "inactive"}, {"smiles": "CCC(C)c1ccc(O)cc1", "note": "(stereo not given)", "outcome": "inactive"}, {"smiles": "ClC1=C(Cl)[C@]2(Cl)[C@H]3[C@H]([C@@H]4C=C[C@H]3C4)[C@@]1(Cl)C2(Cl)Cl", "outcome": "inactive"}, {"smiles": "c1ccc(NNc2ccccc2)cc1", "outcome": "inactive"}, {"smiles": "O=Cc1ccco1", "outcome": "inactive"}, {"smiles": "CCCCOC(=O)c1ccccc1C(=O)OCc1ccccc1", "AC50": "2.58 µM (active)"}, {"smiles": "CCN(CC)CCO", "outcome": "inactive"}, {"smiles": "O=[N+]([O-])c1ccc(Oc2ccc(Cl)cc2Cl)cc1", "outcome": "inactive"}, {"smiles": "N#CC(Br)Br", "outcome": "inactive"}, {"smiles": "[Cl-].[Cl-].[Hg+2]", "outcome": "inactive"}, {"smiles": "O=C(N[C@H](c1ccccc1)[C@@H]1CN2CCC1CC2)c1c(Cl)ccc(C(F)(F)F)c1Cl", "outcome": "inactive"}, {"smiles": "Clc1ccc(C(c2ccc(Cl)cc2)C(Cl)(Cl)Cl)cc1", "outcome": "inactive"}, {"smiles": "O=C(Oc1ccc(Br)cc1)N1CCN2CCC1CC2", "AC50": "20 µM (active)"}, {"smiles": "CCN(CC)N=O", "outcome": "inactive"}, {"smiles": "ClC1=C(Cl)C2(Cl)C3C(Cl)C=CC3C1(Cl)C2(Cl)Cl", "note": "(stereo not given)", "AC50": "4.22 µM (active)"}, {"smiles": "CCC[CH2][Sn]([Cl])([CH2]CCC)[CH2]CCC", "outcome": "inactive"}, {"smiles": "CC(C)(OOC(C)(C)c1ccccc1)c1ccccc1", "outcome": "inactive"}, {"smiles": "CCCCCOC(=O)c1ccccc1C(=O)OCCCCC", "outcome": "inactive"}, {"smiles": "C[N+](C)(C)CC1CO1", "note": "(stereo not given)", "outcome": "inactive"}, {"smiles": "O=[N+]([O-])C(Br)(CO)CO", "outcome": "inactive"}, {"smiles": "COC(=O)Nc1nc2ccccc2[nH]1", "outcome": "inactive"}, {"smiles": "CCCCCCCCn1sccc1=O", "AC50": "3.28 µM (active)"}, {"smiles": "Cc1cc(N=Nc2ccccc2C)ccc1N", "outcome": "inactive"}, {"smiles": "ClCCOCCCl", "outcome": "inactive"}, {"smiles": "O=P(OCCCl)(OCCCl)OCCCl", "outcome": "inactive"}, {"smiles": "CC(C)COC(=O)c1ccccc1C(=O)OCC(C)C", "AC50": "6.67 µM (active)"}, {"smiles": "c1ccc(N=Nc2ccccc2)cc1", "outcome": "inactive"}, {"smiles": "Clc1ccc(C(c2ccc(Cl)cc2)C(Cl)Cl)cc1", "AC50": "2.37 µM (active)"}, {"smiles": "CC(C)(O)c1cnn2c(-c3ccc(F)c(-c4c(F)cccc4C#N)c3)cnc2n1", "outcome": "inactive"}, {"smiles": "CC(C)(C)C(O)(CCc1ccc(Cl)cc1)Cn1cncn1", "note": "(stereo not given)", "AC50": "1.22 µM (active)"}]}]}
